By inhibition is commonly meant the relative decrease from the control value, in per cent.

In all, about 340,000 compounds went through this assay and about 700 (0.21%) were called active. Shown is part of a subset that was picked to be rich in actives. Unmarked numbers belong to inactive results. Cut-off read from the data, not from the text of the source: active = inhibition above about 22% (passing the limit was not always enough); inactive = the rest.

The source of these data is PubChem BioAssay AID504357 (The Scripps Research Institute Molecular Screening Center, 2011).

The target in this assay is Mu-type opioid receptor (Homo sapiens) + Delta-type opioid receptor (Homo sapiens) (UniProt P35372+P41143). Nature of the assay: inverse agonists of MOR-DOR heterodimerization, primary screen, cell-based, luminescence (AID 504357).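 Note: 0% = cells with DMSO and 100% = wells without cells with DMSO.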 The following applies: cell-based MOR-DOR heterodimer luminescence, inverse agonism; at 9.3 µM; hits give high values.
Mu-type opioid receptor (Homo sapiens) + Delta-type opioid receptor (Homo sapiens), sequence (P35372 whole entry, looked up): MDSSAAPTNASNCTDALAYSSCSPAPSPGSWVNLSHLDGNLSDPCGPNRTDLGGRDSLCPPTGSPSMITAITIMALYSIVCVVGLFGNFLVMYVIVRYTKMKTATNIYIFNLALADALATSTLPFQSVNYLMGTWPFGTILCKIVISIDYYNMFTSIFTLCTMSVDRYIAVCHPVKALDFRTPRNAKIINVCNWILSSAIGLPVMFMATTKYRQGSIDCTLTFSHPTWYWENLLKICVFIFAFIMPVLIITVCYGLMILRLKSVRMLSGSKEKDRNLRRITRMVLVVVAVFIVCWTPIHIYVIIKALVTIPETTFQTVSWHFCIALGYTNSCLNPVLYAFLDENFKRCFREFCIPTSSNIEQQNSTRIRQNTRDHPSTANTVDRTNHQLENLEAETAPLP
Mu-type opioid receptor (Homo sapiens) + Delta-type opioid receptor (Homo sapiens), sequence (P41143 whole entry, looked up): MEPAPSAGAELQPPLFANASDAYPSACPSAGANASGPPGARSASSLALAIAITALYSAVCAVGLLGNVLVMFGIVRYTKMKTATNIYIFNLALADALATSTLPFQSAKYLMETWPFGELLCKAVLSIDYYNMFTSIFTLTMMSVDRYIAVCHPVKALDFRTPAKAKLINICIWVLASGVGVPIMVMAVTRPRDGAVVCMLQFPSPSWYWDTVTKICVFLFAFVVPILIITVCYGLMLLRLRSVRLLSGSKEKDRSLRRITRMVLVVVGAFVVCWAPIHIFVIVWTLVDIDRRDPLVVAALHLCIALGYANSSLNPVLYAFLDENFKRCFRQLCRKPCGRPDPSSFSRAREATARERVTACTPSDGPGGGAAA
Regarding `O=C(O)CCN1C(=O)CC2(CCCCC2)C1=O`, the inhibition is 14.8%. The same measure for `Cc1cc(C)c(S(=O)(=O)N2CCC(C(=O)OCc3c(C)noc3C)CC2)c(C)c1`: 6.69%. On to `CC1CCCCC1NC(=O)COC(=O)Cc1ccc(Cl)cc1` (stereo not given), for which the inhibition was 21.7%. Turning to `CN(C)/C=C1\C=C(c2ccccc2)OC1=O`, the inhibition was 5.39%. Consider `CN(C)c1cc(N)c2ccccc2n1` (tested in a mixture with another compound), for which the inhibition is 9.35%. For `O=C1C(Cl)=C(N2CCOCC2)C(=O)N1c1ccccc1`, the inhibition is 7.3%. As for `Cc1cccc(C)c1NC(=O)CN(C)C(=O)CCC(=O)c1ccccc1`, the inhibition is 3.3%. Turning to `Cc1ccc(Oc2cc(NC(=O)CCCn3nc(C)c([N+](=O)[O-])c3C)cc([N+](=O)[O-])c2)cc1`, the inhibition is -12.5%.

Take `COC(=O)c1cccc(C(=O)N2CCCC(Nc3ccc4c(c3)OCCO4)C2)c1` (stereo not given): the inhibition is -2.83%.

Consider `CCOc1cc(NS(=O)(=O)c2ccc(OC)cc2)c(OCC)cc1NC(C)=O`, for which the inhibition was -4.39%.

`CSCCC(NC(=O)COc1ccccc1)C(=O)OCC(=O)c1cc2ccccc2o1` (stereo not given): the inhibition was 68.4% (active). The figure for `Cn1nc([N+](=O)[O-])nc1Sc1ccc(C(C)(C)C)cc1` is -22.7%. As to `Nc1ccc2c(c1)C(O)c1ccc(Cl)cc1-2` (stereo not given), the inhibition was -2.52%. In the case of `Cc1cccc(N(C)C(=O)c2cc(S(=O)(=O)N3CCCCC3)c[nH]2)c1`, the inhibition was -2.65%. For the compound `C=CCn1c(N)c(C(=O)OCC(C)C)c2nc3ccccc3nc21`, the inhibition was 55.7% (active). Consider `O=C1C(Cc2ccc(O)cc2)NC(=S)N1Cc1ccccc1` (stereo not given), for which the inhibition is 17.3%. For `Cc1ccc(NC(=O)c2cccs2)cc1S(=O)(=O)N(C)C`, the inhibition is 0.25%. For `Cc1ccccc1NC(=O)CSC1=NCCN1`, the inhibition is 6.55%. As for `COC(CNC(=O)c1ccc2c(c1)ncn2-c1cc(C)cc(C)c1)OC`, the inhibition is 13%. Turning to `COc1ccc(NC(=O)CSc2nnc(Cc3ccccc3)c(=O)n2N)cc1`, the inhibition was 4.15%. As for `Cc1nccn1CCC1CCCCN1C(=O)CCc1nnc(-c2ccsc2)o1` (stereo not given), the inhibition is 11.7%. With `Cc1cc(/C=C2/SC(=O)N(CC(=O)OC(C)C)C2=O)c(C)n1C`, the inhibition is 5.02%.

On to `CC1CC2=C(CC1/C=N/NC(N)=S)C(C)(C)CCC2` (stereo not given), for which the inhibition was -16.2%. In the case of `COC(=O)c1c(NC(=O)C(=O)N2CCCCC2)sc2c1CC(C)(C)OC2`, the inhibition is -12.8%. For the compound `C=CCn1c(C(C)NC(=O)CC)nc2ccccc21` (stereo not given), the inhibition is 18%.

Take `Cc1ccc2nc(SCc3nnc(-c4ccccc4[N+](=O)[O-])o3)c(C#N)cc2c1`: the inhibition was 13%. Take `Cc1ccc(Nc2nnc(SC(C)C(=O)NC3CC3)s2)cc1` (stereo not given): the inhibition was 5.95%.

For the compound `CCCCCC(O)(CCN1CCCCC1)c1ccccc1` (stereo not given), the inhibition is 4.99%. As to `CCc1noc(C)c1C(=O)N1CCN(S(=O)(=O)c2cccc(C(F)(F)F)c2)CC1`, the inhibition is 9.18%. The same measure for `CCN1C[C@@H]2[C@@H]3C(=O)N(Cc4ccccc4)C(=O)[C@@H]3[C@](C)(C1=O)N2C(=O)c1ccc(C(C)(C)C)cc1`: 0.58%.

`O=C1C[C@@H]2c3c(cccc3CN1Cc1ccccc1)C[C@@H](O)[C@H]2O`: the inhibition was 1.13%.

On to `COc1cc(C(=O)OC(C)C(=O)NCC2CCCCC2)cc(NC(=O)c2ccco2)c1OC` (stereo not given), for which the inhibition was -157%. As for `O=S(=O)(c1cnccc1N1CCN(/N=C/c2ccc(Br)cc2)CC1)N1CCCCC1`, the inhibition was 6.92%. The figure for `COc1cc2sc(C)nc2cc1C` is -8.04%; for `O=S(=O)(c1ccc(Br)c2ccccc12)N1CCOCC1` it is 15.2%; for `CN(O)C(=S)c1ccccc1` it is 41.1% (active).

`Cc1ccc(S(=O)(=O)N2CCOCC2)cc1C(=O)NC(=S)N(Cc1ccccc1)C(C)C`: the inhibition is 20%.

`CSCCC(NC(=O)COc1ccccc1)C(=O)OCCOc1ccc(Br)cc1` (stereo not given): the inhibition is -28.3%.

Take `Cc1ccc(Cc2nnc(SCC(=O)Nc3ccc(C)cc3C)[nH]c2=O)cc1`: the inhibition was -25.8%. As for `O=C(CCc1nc2sc3c(c2c(=O)[nH]1)CCCC3)NCC(=O)Nc1ccccc1Br`, the inhibition was 17%. Take `Cn1ccs/c1=N\S(=O)(=O)c1ccc(C(C)(C)C)cc1`: the inhibition was 4.78%. As to `O=C(CCl)NNc1cccc(Cl)n1`, the inhibition was 75% (active). For `N#Cc1cccc(NC(=O)CCC2CCCC2)c1`, the inhibition is -3.46%. The same measure for `CCOC(=O)c1cccc(NC(=O)C2CCN(c3ncnc4c3nc3n4CCCCC3)CC2)c1`: -0.14%; for `CCOC(=O)C1CCN(C(=O)CN2C(=O)c3cccnc3Oc3ccc(C)cc32)CC1`: 20%. The figure for `CC(c1ccco1)N(C(=O)c1ccc(S(=O)(=O)N2CCCCC2)cc1)c1ccccn1` (stereo not given) is 13.7%. For the compound `COc1cccc(C(CC(=O)NCCN2CCOCC2)NS(=O)(=O)c2ccc(C)cc2)c1OC` (stereo not given), the inhibition was 4.11%.

Consider `Cc1cccc2c1N(CCOc1ccccc1)C(=O)C2=O`, for which the inhibition is 55.7% (active). As for `CCn1cc(CCC(=O)NCc2ccc(F)cc2)c2ccccc21`, the inhibition is -13.5%. For `O=C1c2ccccc2C(=O)N1CCOc1ccc(F)cc1`, the inhibition was -0.37%. Turning to `Cc1ccc(C(=O)NC2CCN(C(=O)Nc3ccc(F)cc3)CC2)cc1`, the inhibition is 6.33%. Regarding `COc1cc(/C=C/C(=O)N2CCc3ccccc3C2)cc(OC)c1OC`, the inhibition was 15.2%.

With `CC(=O)c1ccc(NC(=O)C(C)N(C)CC(=O)Nc2ccccc2Cl)cc1` (stereo not given), the inhibition is 2.42%. Consider `Cc1nc2nc(SCC(=O)Nc3cccc(F)c3)[nH]c2cc1Br`, for which the inhibition was -28.8%. On to `CC[C@]1(C(=O)OC)[C@H]2C(=O)N(Cc3ccccc3)C(=O)[C@H]2[C@H]2CN=C(SCc3ccc(Cl)cc3)N21`, for which the inhibition was -1.44%. Regarding `COc1ccccc1N1CCN(CC(=O)Nc2ccnn2C2CCCC2)CC1`, the inhibition is 0.88%. The same measure for `COc1cccc(CNC(=O)C2CCCN(S(=O)(=O)N3CC(C)CC(C)C3)C2)c1` (stereo not given): 16%; for `Cc1ccccc1NC(=O)c1cc(S(=O)(=O)N2CCOCC2)cs1`: 4.89%; for `FC(F)(F)C1CCCN(c2nsc3ccccc23)C1` (stereo not given): 11.2%. With `Cc1ccc(-n2nc(-c3ccco3)cc2C(=O)NCc2cccnc2)cc1`, the inhibition was 10.7%. Regarding `Cc1ccc2c(c1)-c1c(ssc1=S)C(C)(C)N2C(=O)CN1C(=O)c2ccccc2C1=O`, the inhibition was 11.6%.

Take `O=S(=O)(c1ccc(Br)cc1)n1ccc2ccccc21`: the inhibition is -60.1%. Consider `CCOc1ccc(NC(=O)CN(C)CC(=O)NC(C)c2ccccc2)cc1OCC` (stereo not given), for which the inhibition was 1.67%. For `Cc1ccsc1C(=O)NCCc1ccco1`, the inhibition was 7.66%. For `CC(=O)N1c2ccc(S(=O)(=O)N3CCCC(C(=O)Nc4ccc(C)cc4C)C3)cc2CC1C` (stereo not given), the inhibition is -10.6%.

For `CC(C)c1ccc(S(=O)(=O)N2CCN(C(=O)c3ccc(N4CCCC4)c([N+](=O)[O-])c3)CC2)cc1`, the inhibition is 19.3%.

Turning to `O=C(Cc1c(Cl)cccc1Cl)NC1CC1`, the inhibition is 1.58%. The same measure for `O=C(CCc1[nH]c2ccccc2c1Sc1ccccc1)N(CCO)CCO`: 8.56%; for `CC(OC(=O)CN1C(=O)c2ccccc2C1=O)C(=O)c1ccccc1` (stereo not given): 9.57%; for `CCn1cc(/C=C2/SC(=S)NC2=O)c(C)n1`: 9.33%. As to `CN(C)CCn1c2c(c(SCC(=O)NCc3ccccc3)nc1=O)CCC2`, the inhibition is -0.58%. Take `CC(C)CCSc1ncnc2c1oc1nc3c(cc12)COC(C)(C)C3`: the inhibition is 5.61%. For the compound `CCOc1ccc(NC(=O)c2cccc3c2C(=O)N(CC2CCCO2)C3)cc1` (stereo not given), the inhibition is 23.6% (active). Consider `COc1ccccc1C(=O)NC(=O)COC(=O)c1ccco1`, for which the inhibition was 3.92%. For `CCc1c(C)sc(NC(=O)OC)c1C(=O)N1CCOCC1`, the inhibition was 5.54%. Take `CCOCCCNC(=O)C(NC(=O)Cc1c[nH]c2ccccc12)c1ccc(OC)cc1` (stereo not given): the inhibition was 12.1%. Regarding `CN(CC(=O)Nc1cccc2c1CCCC2)S(=O)(=O)c1ccc(Cl)cc1`, the inhibition was -0.65%.

`CC(C)OC(=O)CN1C(=O)C(=O)c2ccccc21`: the inhibition was 96.4% (active). In the case of `CN(c1ccccc1)S(=O)(=O)c1ccc(NC(=O)COc2ccccc2)cc1`, the inhibition was 31.1% (active). For the compound `Nc1nnc(C2CCCC2)s1`, the inhibition was 11.4%. For `O=C1CCC(=O)N(O)CCCCCNC(=O)CCC(=O)N(O)CCCCCNC(=O)CCC(=O)N(O)CCCCCN1`, the inhibition is 8.42%.

As to `Cc1ccc(NC(=O)CN2CCCCC2)c2c1CC(C)(C)O2`, the inhibition is -2.22%. In the case of `C/C(O)=C\c1nc(=O)c2c(C)cc(C)nc2n1-c1ccccc1`, the inhibition is -10.5%. Regarding `Cc1cc(C)cc(N)c1`, the inhibition was 14.8%. For `Cc1nc2cc(NC(=O)CSc3nc4c(C)cccc4cc3C#N)ccc2s1`, the inhibition was 12.7%. In the case of `O=C1C(=O)N(CC2COc3ccccc3O2)c2ccccc21` (stereo not given), the inhibition is 35.1% (active).

For the compound `COc1ccc(CNCCCn2cnc3c(OCc4ccccc4)ncnc32)cc1`, the inhibition is 11.7%. For the compound `CCCCC(=O)NNC(=S)NC(=O)C(c1ccccc1)c1ccccc1`, the inhibition is 27.8% (active). Turning to `COc1cc(C(=O)OCC(=O)N(CC(C)C)C2CCS(=O)(=O)C2)ccc1OCC(C)C` (stereo not given), the inhibition is 12.3%. For the compound `Cc1cc(Cl)c(S(=O)(=O)NCc2cccnc2)cc1OCC(N)=O`, the inhibition is 11.2%. The figure for `Cc1cc(NC(=O)CN2CCC(O)(c3cccc(F)c3)CC2)no1` is 10.8%; for `O=C(NCC1COc2ccccc2O1)C1(c2ccccc2)CCCC1` (stereo not given) it is 4.79%. Consider `Cc1ccccc1C(CC(=O)c1cccs1)C(C#N)C#N` (stereo not given), for which the inhibition is 8.61%. With `O=C(COc1ccccc1)Nc1ccc(F)cc1`, the inhibition is 7.72%. In the case of `CC(C)(C)SCCSC1=CC(=O)CC(c2ccccc2)C1` (stereo not given), the inhibition was -50%.
